Inconclusive results are not listed. Unmarked numbers belong to inactive results. Active and inactive are the calls of the source. Calls come from the whole dose curve; as a rule, active = well fitted cell-killing curve with a large enough effect in the repeat runs; inconclusive = weak or mixed curves, or effect the other way; inactive = flat fitted curve, though single readings scatter.
assay: cAMP Responsive Elements (CRE) small molecule antagonists, cell-based qHTS assay: qHTS cell viability counter screen (AID 2060913); conditions: CRE-bla HEK293T viability, CellTiter-Glo luminescence, 5 h; series mostly up to 92.4 µM; viability change, negative = cytotoxic: at the top concentration; note: nearly all actives have a fitted effect of over 40% in size
How it was run: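 Cytotoxicity read in the same wells as the CRE-bla HEK293T antagonist assay: after 3 h compound with 0.25 uM NKH477 final and 2 h beta-lactamase substrate, CellTiter-Glo luminescence measured.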
% is set by controls: 0 for no effect and ±100 for the full control effect.

| Compound | viability change, negative = cytotoxic | Potency |
| --- | --- | --- |
| CCNc1cc(O)ccc1C | 3.46% |  |
| c1cc(N(CC2CO2)CC2CO2)ccc1OCC1CO1 (stereo not given) |  | inactive |
| CCOC(OCC)OCC | -5.91% |  |
| CC(COc1ccc(C(C)(C)C)cc1)OS(=O)OCCCl (stereo not given) | 2.62% |  |
| CC(O)COc1ccccc1 (stereo not given) |  | inactive |
| CC(C)N(c1ccccc1)C(C)C | 4.38% |  |
| COc1cc2nc(Cl)nc(N)c2cc1OC | -0.0904% [at 42.5 µM] |  |
| O=C1c2ccccc2S(=O)(=O)N1CCCCN1CCN(c2ncccn2)CC1 | -0.621% [at 42.5 µM] |  |
| O=C(O)CCSSCCC(=O)O | -1.69% |  |
| C[C@]12C(=O)OC(=O)[C@H]1[C@H]1C=C[C@@H]2C1 | -6.24% |  |
| CCCSc1ccc2nc(NC(=O)OC)[nH]c2c1 |  | inactive |
| CC(N=C(NC#N)Nc1ccncc1)C(C)(C)C (stereo not given) | -3.93% [at 42.5 µM] |  |
| OC1CCC(C2CCCCC2)CC1 (stereo not given) | 9.61% |  |
| Cc1ccccc1S(N)(=O)=O | -1.42% |  |
| C/C=C/C(=O)CCCC | 6.25% |  |
| CC[C@]12CCCN3CCc4c(n(c5ccccc45)[C@@](O)(C(=O)OC)C1)[C@@H]32 |  | inactive |
| CC(CN)CCCN (stereo not given) | -15.5% |  |
| CC(C)(O)c1ccc(CNC(=O)c2cccnc2Oc2ccc3nonc3c2)cc1 | -10.8% |  |
| CC(C)(C)NCC(O)c1cc(O)cc(O)c1 (stereo not given) | 0.463% [at 42.5 µM] |  |
| CC(C)(CC(=O)O)C(=O)O | 0.868% |  |

| Compound | viability change, negative = cytotoxic | Potency |
| --- | --- | --- |
| Cc1ncc([N+](=O)[O-])n1CC(C)O (stereo not given) | 1.09% [at 42.5 µM] |  |
| C[C@H]1[C@H]2CC[C@H]3[C@@H]4CC=C5C[C@@H](N(C)C)CC[C@]5(C)[C@H]4CC[C@]23CN1C | -0.939% [at 42.5 µM] |  |
| CCCCCCCCC=O | -6.14% |  |
| Cc1ccc2c(n1)Oc1ccc(C(C)C(=O)OCC(=O)N(C)C)cc1C2 (stereo not given) |  | inactive |
| CCO/C=C1\N=C(c2ccccc2)OC1=O | 6.82% |  |
| CC(C)C(C)C | 0.192% |  |
| C#Cc1cccc(Nc2ncnc3cc(OCCOC)c(OCCOC)cc23)c1 | -19.3% [at 42.5 µM] |  |
| C=CCCCCCCCCC(=O)O |  | inactive |
| Cc1ccnc(NS(=O)(=O)c2ccc(N)cc2)n1 | 1.17% [at 42.5 µM] |  |
| CC(C)NC[C@@H](O)COc1ccc(CC(N)=O)cc1 | 3.24% [at 42.5 µM] |  |
| Cc1c(C(=O)O)c(O)cc2c1C(=O)c1c(O)c([C@@H]3O[C@H](CO)[C@@H](O)[C@H](O)[C@H]3O)c(O)c(O)c1C2=O |  | inactive |
| CCCCCCCCc1ccc(Nc2ccc(CCCCCCCC)cc2)cc1 | 1.05% [at 42.5 µM] |  |
| COc1cc(C=O)ccc1OC(=O)C(C)C | 1.59% |  |
| CC(=O)NS(=O)(=O)c1ccc(N)cc1 |  | inactive |
| COC(=O)CCCCCCCCC(=O)OC | 0.756% |  |
| Nc1ccc(S(=O)(=O)O)cc1 | 2.22% |  |
| CCc1cccc(C)c1N |  | inactive |
| CC(=O)O[C@H]1CC[C@@]2(C)C(=CC[C@@H]3[C@@H]2CC[C@]2(C)C(C(C)=O)=CC[C@@H]32)C1 | 6.39% [at 42.5 µM] |  |
| COc1cc2c(cc1OC)CN(C(=O)[C@H](C)N[C@@H](CCc1ccccc1)C(=O)O)[C@H](C(=O)O)C2 | 5.84% [at 42.5 µM] |  |
| CCO[Si](CCCS)(OCC)OCC | 8.19% |  |

— PubChem BioAssay (Tox21)
